These results are taken from PubChem BioAssay.

A number with no mark means an inactive call. Calls of active or inactive are those of the source. Rule as the data show it, unless noted: active = inhibition above about 42%; inactive = the rest.

Experiment [1] can be described thus: StAR promoter reporter inhibitors, counter-screen for LRH-1 inverse agonist project, cell-based, luminescence, high throughput (AID 651611; in the data active = inhibition above about 28%). The note with it: StAR promoter luciferase reporter counterscreen, at 3.6 µM, hits give high values.
Experiment [2] has as its target Nuclear receptor subfamily 5 group A member 2 (Homo sapiens) (UniProt O00482). Briefly: NR5A2 activity suppression in reporter cells – cell-based, luminescence, confirmation (AID 651613).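 Also: HEK293T cells co-transfected with LRH-1 and StAR promoter luciferase reporter; 0% = vehicle wells and 100% = parental cells lacking receptor.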 The note with it: cell-based LRH-1 luciferase reporter, inverse agonism; at 3.6 µM; hits give high values.
In experiment [3] the target is Steroidogenic factor 1 (Homo sapiens) (UniProt Q13285). As to the kind of experiment: inverse agonism at SF1 nuclear receptor – cell-based, luminescence, high throughput, counter-screen for LRH-1 inverse agonist project (AID 651614; in the data active = inhibition above about 44%;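 also: cells cotransfected with StAR promoter reporter and SF1 expression vector; 0% = vehicle on cells with receptor and 100% = vehicle on cells lacking receptor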). The conditions noted are these: cell-based SF1 luciferase reporter, at 3.6 µM, hits give high values.
A short description of experiment [4]: compounds suppressing VP16-driven luciferase signal – cell-based, luminescence, high throughput, counter-screen for LRH-1 inverse agonist project (AID 651615; in the data active = inhibition above about 33%). The conditions noted are these: Gal4-VP16 luciferase reporter cells, at 3.6 µM, hits give high values.

Sequence of Steroidogenic factor 1 (Homo sapiens) (Q13285 whole entry, looked up, the tested form may be a part): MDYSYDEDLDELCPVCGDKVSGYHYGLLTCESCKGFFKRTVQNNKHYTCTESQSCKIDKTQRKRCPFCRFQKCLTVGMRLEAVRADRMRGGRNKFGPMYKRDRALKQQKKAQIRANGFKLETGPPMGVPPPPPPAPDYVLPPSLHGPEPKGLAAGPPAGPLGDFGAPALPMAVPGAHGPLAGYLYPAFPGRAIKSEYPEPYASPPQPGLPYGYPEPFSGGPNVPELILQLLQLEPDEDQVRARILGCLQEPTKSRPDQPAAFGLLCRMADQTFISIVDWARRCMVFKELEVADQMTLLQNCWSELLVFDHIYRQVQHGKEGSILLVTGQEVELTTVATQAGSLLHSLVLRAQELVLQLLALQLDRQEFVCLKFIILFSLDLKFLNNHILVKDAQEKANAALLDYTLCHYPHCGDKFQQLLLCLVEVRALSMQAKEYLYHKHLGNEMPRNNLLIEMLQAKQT
Sequence of Nuclear receptor subfamily 5 group A member 2 (Homo sapiens) (O00482 whole entry, looked up): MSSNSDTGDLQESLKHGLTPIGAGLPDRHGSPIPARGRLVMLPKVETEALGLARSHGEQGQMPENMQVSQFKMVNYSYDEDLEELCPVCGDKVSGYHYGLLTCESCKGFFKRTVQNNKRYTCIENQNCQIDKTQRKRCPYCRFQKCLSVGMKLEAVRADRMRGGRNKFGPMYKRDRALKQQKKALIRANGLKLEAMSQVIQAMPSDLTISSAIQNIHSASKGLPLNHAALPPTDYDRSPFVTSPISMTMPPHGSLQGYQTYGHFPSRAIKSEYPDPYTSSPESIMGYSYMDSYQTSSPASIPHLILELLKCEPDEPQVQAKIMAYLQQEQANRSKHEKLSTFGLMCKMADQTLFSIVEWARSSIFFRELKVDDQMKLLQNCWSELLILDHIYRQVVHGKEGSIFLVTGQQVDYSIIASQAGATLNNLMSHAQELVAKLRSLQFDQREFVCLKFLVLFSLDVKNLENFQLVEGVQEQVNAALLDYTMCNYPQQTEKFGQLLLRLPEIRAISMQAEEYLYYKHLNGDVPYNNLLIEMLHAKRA

With `NC(=O)COc1ccc2c3c(c(=O)oc2c1)CCCCC3`, the inhibition in experiment [1] was -1.98%; in experiment [2], 40.5%; in experiment [3] it was 41.6%; in experiment [4] it was 0.54%.
In the same order, the values of `CCC(=O)Nc1ccc(NC(=O)CSc2nc3c(c(=O)n(C)c(=O)n3C)n2CC)cc1` are 34.6% (active), 58.8% (active), 58.3% (active) and -17.8%.
As to `COc1cccc(-c2cnc3c(NC=O)cc(-c4ccc(S(C)(=O)=O)cc4)cn23)c1`, the inhibition is 30.2% (active) in experiment [1], 61.5% (active) in experiment [2], 52.4% (active) in experiment [3] and -0.78% in experiment [4].
In the same order, the values of `COC(=O)c1ccc([C@H](NC(=O)c2ccco2)[C@]2(C)C[C@H]2C2CCCCC2)cc1` are 4.8%, 30.3%, 21.1% and 2.54%.
Taken in the same sequence, the figures for `CCOc1ccc(NC(=O)COC(=O)C2COc3ccccc3O2)cc1` (centres undefined) were -6.6%, 35.4%, 28.8% and 3.94%.
In the same order, the values of `C#CCSc1nsc(SCC#C)c1C#N` are 3.79%, 53.4% (active), 50.9% (active) and -20%.
Turning to `Cc1cc([N+](=O)[O-])ccc1NCc1ccc2ccccc2c1`, the inhibition in experiment [1] is 1.75%; in experiment [2] it was 43.1% (active); in experiment [3] it was 38.8%; in experiment [4], 2.64%.
In the same order, the values of `CC12CCC(=O)N1c1c(sc3nc(N4CCOCC4)c4c(c13)CCCC4)C(=O)N2` (centres undefined) are 11.1%, 63.7% (active), 53.7% (active) and -1.67%.
Taken in the same sequence, the figures for `O=[N+]([O-])c1cnccc1Nc1cccc(F)c1` were 11.5%, 62.3% (active), 55.1% (active) and 10%.
In the same order, the values of `Cc1cc(C)c2c(N)c3cccc(C)c3nc2n1` are 30.8% (active), 105% (active), 45.8% (active) and 89% (active).
For the compound `Cc1cc(OCC(=O)Nc2cccnc2)c2c(C)c(C)c(=O)oc2c1`, the inhibition in experiment [1] was 10.8%; in experiment [2], 63.2% (active); in experiment [3] it was 52.8% (active); in experiment [4], -34.7%.
Consider `COc1cccc(C(C)(O)c2nc(-c3ccoc3)cs2)c1` (centres undefined), for which the inhibition in experiment [1] was -0.36%; in experiment [2] it was 30.2%; in experiment [3] it was 21.5%; in experiment [4], -0.14%.
Taken in the same sequence, the figures for `CC1CCCN(c2cc(N(C)CCO)c([N+](=O)[O-])c3nonc23)C1` (centres undefined) were 14.3%, 56.2% (active), 43.2% (active) and 14.8%.
Taken in the same sequence, the figures for `COc1ccc(/C=N/NC(=O)c2[nH]c3ccc(Br)cc3c2-c2ccccc2)cc1` were 62.3% (active), 42.6% (active), 50.7% (active) and 32.6% (active).
In the same order, the values of `O=C(Cc1ccc(Cl)cc1Cl)Nc1ccncc1` are 16.2%, 76.1% (active), 72.9% (active) and 48.6% (active).
For `Cc1ccc(NC(=O)CSc2nnc(CNC(=O)c3ccco3)n2C)c(C)c1`, the inhibition in experiment [1] is 6.66%; in experiment [2] it was 58.5% (active); in experiment [3], 51.4% (active); in experiment [4] it was -7.24%.
Take `O=C(NCCCc1ccccc1)c1cc([N+](=O)[O-])ccc1Cl`: the inhibition was 23.3% in experiment [1], 71% (active) in experiment [2], 67.5% (active) in experiment [3] and -15.8% in experiment [4].
In the same order, the values of `O=[N+]([O-])c1ccc(N2CCCC2)nc1N1CCCC1` are 11.1%, 59.7% (active), 56.1% (active) and -3.67%.
In the same order, the values of `CCCc1cc(=O)oc2c(C)c(OCC(=O)NCCCn3ccnc3)ccc12` are -1.87%, 47.8% (active), 35.9% and -19.5%.
In the same order, the values of `O=C1C(Cl)=C(N2CCOCC2)C(=O)N1c1ccc(Br)cc1` are 12.1%, 53.2% (active), 50.8% (active) and 4.3%.
As for `CCOC(=O)C1CCCN(S(=O)(=O)c2ccc(S(=O)(=O)N(CC)CC)cc2)C1` (centres undefined), the inhibition is 18.1% in experiment [1], 60.3% (active) in experiment [2], 54.5% (active) in experiment [3] and 49.5% (active) in experiment [4].
In the same order, the values of `COc1ccc(-c2c(C)nn3c(NC4CCCC4)cc(C)nc23)cc1OC` are 25.9%, 62.9% (active), 54.8% (active) and -3.44%.
In the same order, the values of `COc1cc(-c2cnc3c(NC=O)cc(-c4ccccc4Cl)cn23)cc(OC)c1OC` are 64.9% (active), 45.6% (active), 62.6% (active) and -21.3%.
Taken in the same sequence, the figures for `N=c1sccn1CC(=O)Nc1ccc(S(N)(=O)=O)cc1` were 17.1%, 54.1% (active), 50.5% (active) and -2.17%.
For `COc1ccc(S(=O)(=O)Nc2cc3c4c(oc3c3ccccc23)CCCC4=O)cc1`, the inhibition in experiment [1] was 24.3%; in experiment [2] it was 69.6% (active); in experiment [3] it was 65.9% (active); in experiment [4] it was -1.29%.
In the same order, the values of `CCOc1ccc(NC(=O)Cn2cc(C(C)=O)c3ccccc32)cc1` are 22.7%, 78.3% (active), 73.8% (active) and 41.9% (active).
